HPGD inh = blocks human HPGD enzyme activity | P15428 | purified HPGD, NADH fluorescence kinetic, PGE2 substrate | Potency, µM, usual class: inhibitors | 150,000 tested, 4.3% active
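20 nM HPGD preincubated 15 min at room temperature with compound in 50 mM Tris-HCl pH 8, 0.01% Tween 20. Started with 1 mM NAD+ and 30 uM prostaglandin E2; NADH fluorescence (360/450 nm) read 5 times over 30-s intervals, last minus first.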
ALDH1A1 block = inhibitors of human aldehyde dehydrogenase 1A1; Potency, µM (highest dose often 75.3 µM), most hits filed as inhibitors; AID 1030; Purified ALDH1A1, NADH fluorescence, propionaldehyde substrate; P00352; 220,000 tested, 7.3% active
Target sequence (P00352 whole entry, looked up): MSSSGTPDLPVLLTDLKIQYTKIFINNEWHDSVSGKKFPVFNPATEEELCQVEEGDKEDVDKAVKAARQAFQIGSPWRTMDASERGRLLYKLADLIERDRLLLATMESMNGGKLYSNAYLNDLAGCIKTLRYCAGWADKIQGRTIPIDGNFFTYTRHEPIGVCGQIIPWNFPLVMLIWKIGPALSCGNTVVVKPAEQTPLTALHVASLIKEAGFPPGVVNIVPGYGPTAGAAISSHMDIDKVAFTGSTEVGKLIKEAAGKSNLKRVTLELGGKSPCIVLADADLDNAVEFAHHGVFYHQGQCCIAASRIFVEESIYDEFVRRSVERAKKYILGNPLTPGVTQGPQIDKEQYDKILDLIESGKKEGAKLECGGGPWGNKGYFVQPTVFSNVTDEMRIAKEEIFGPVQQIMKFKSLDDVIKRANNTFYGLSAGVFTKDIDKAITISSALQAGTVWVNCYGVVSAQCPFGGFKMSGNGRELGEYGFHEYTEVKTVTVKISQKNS
Lamin A splicing = changes lamin A minigene splicing in HeLa cells. AID 1487. Potency, µM (series often up to 46.1 µM), most hits filed as inhibitors. 200,000 tested, 0.01% active. HeLa LMNA splicing GFP/RFP minigene ratio, 48 h; active = well fitted inhibition curve with a large enough effect in the signal ratio, with a control signal flat, not every such curve was filed as active; inconclusive = small, poorly fitted or top-dose-only effect, or effect the other way, or a change in a side signal; the % refers to the signal ratio
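S3 HeLa cells stably expressing lamin A-EGFP splicing minigene plus DsRed2, 600 cells/well, 48 h compound exposure at 37C. Laser-scanning cytometry; analysed as GFP (500-530 nm)/RFP (575-640 nm) total intensity ratio; 0.5% DMSO vehicle.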
PNC assembly inh = inhibitors of perinucleolar compartment assembly. 140,000 tested, 3.1% active. activity change (PNC), negative = inhibition, % at 10 µM. PC3M PTB-GFP, PNC prevalence imaging, 16 h; stronger effect = lower value. AID 2417;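 active = readout at or below -70, meaning at least 70% loss of cells showing the perinucleolar compartment, a nuclear body marking cancer cells; inconclusive = readout between -30 and a set limit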
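PC3M cells stably expressing PTB-GFP, 750–1000 cells/well, treated 16 h at 37 °C with compound (23 nl of library stock), in duplicate. After paraformaldehyde fixation and Hoechst stain, imaged at 20x; PNC prevalence scored by image analysis.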
ALOX12 inhib = inhibitors of human 12-lipoxygenase (ALOX12) | purified 12-hLO, xylenol orange hydroperoxide absorbance | Potency, µM (top dose mostly 57.1 µM), usual class: inhibitors | 150,000 tested, 0.12% active; active = well fitted inhibition curve with a large enough effect; inconclusive = small, poorly fitted or top-dose-only effect; also: nearly all actives have a fitted effect of over 55% in size
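Purified human 12hLO (150 nM final) was preincubated with compounds for 15 min at room temperature in 25 mM Hepes pH 7.0, 0.01% Triton X-100, then reacted with 40 uM arachidonic acid for 30 min. Hydroperoxide was detected with ferrous iron/xylenol orange.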
Large screens that a line does not name were inactive. Compounds with a hit are over-represented: about 10% of the library has one in this group of screens. Unless noted, calls follow the shape of the dose curve; as a rule, active = well fitted inhibition curve with a large enough effect (not every such curve was filed as active); inconclusive = small, poorly fitted or top-dose-only effect, or another doubt; inactive = no such curve, though single readings can be large or run the other way.

CC(=O)c1c(C)[nH]c(C(=O)OCC(=O)Nc2cc(S(=O)(=O)N3CCCC3)ccc2Cl)c1C	Lamin A splicing inconclusive, PNC assembly inh -108
CCOCCCNC(=S)N1CCN(Cc2ccco2)CC1	ALDH1A1 block 14µM (no result: HPGD inh, Lamin A splicing, PNC assembly inh, ALOX12 inhib)
Cn1nnc2sc3c(c2c1=O)CCCC3	HPGD inh 32µM, ALDH1A1 block 13µM, PNC assembly inh inconclusive
O=C(CCC1N=C2c3ccccc3N=C(SCC(=O)Nc3ccc(F)cc3)N2C1=O)NCc1cccs1 (stereo not drawn)	none (no result: HPGD inh, ALDH1A1 block, PNC assembly inh, ALOX12 inhib)
CCCC(C(=O)NC1CCCCC1)N(Cc1ccco1)C(=O)CNS(=O)(=O)c1ccccc1 (stereo not drawn)	ALDH1A1 block 10µM
CC(C)c1csc(CN2CCC(CO)(Cc3cccc(F)c3)CC2)n1	none (no result: HPGD inh, Lamin A splicing, PNC assembly inh, ALOX12 inhib)
CC(C)C(c1nnnn1C1CCCCC1)N1CCCc2ccccc21 (stereo not drawn)	none
C[C@@H]1CC2(OC(O)[C@]3(C)O[C@H]23)O[C@H]2C[C@@]3(C)[C@@H]4CC[C@H]5C(C)(C)C(O[C@@H]6OC[C@@H](O)[C@H](O)[C@H]6O)CC[C@@]56C[C@@]46CC[C@]3(C)[C@@H]12 (stereo partly drawn)	none (no result: Lamin A splicing, PNC assembly inh)
CCc1sc(Nc2cccc(Cl)c2C)nc1-c1cc2cccc(OC)c2oc1=O	none (no result: HPGD inh, ALDH1A1 block, PNC assembly inh, ALOX12 inhib)
CCN(CC)c1ccc(NC(=O)CCS(=O)(=O)c2cccc3nsnc23)c(C)c1	ALDH1A1 block 28µM (no result: HPGD inh, PNC assembly inh, ALOX12 inhib)
COc1ccc(-c2nc3ccccc3c(=O)n2CCCn2ccnc2)cc1	ALDH1A1 block 14µM, PNC assembly inh inconclusive
CCN(CC)C(=O)CN1C(=O)C2CC=C(Cl)CC2C1=O (stereo not drawn)	Lamin A splicing inconclusive
Cc1cnc(CNc2ncncc2-c2cccc(C#N)c2)cn1	ALDH1A1 block inconclusive (no result: HPGD inh, PNC assembly inh, ALOX12 inhib)
CCC(C)(C(=O)NC1CCCC1)N(Cc1cccs1)C(C)=O (stereo not drawn)	PNC assembly inh -100
Cc1ccc(OCCOc2ccc(Cl)cc2Cl)c([N+](=O)[O-])n1	HPGD inh 32µM, Lamin A splicing inconclusive
Cc1nc2sc(C(=O)Nc3ccccc3Cc3ccccc3)c(C)c2c(=O)[nH]1	Lamin A splicing inconclusive (no result: HPGD inh, PNC assembly inh, ALOX12 inhib)
CCOC(=O)CSC1=C(C#N)C(c2ccccc2)C(C(C)=O)=C(C)N1 (stereo not drawn)	ALDH1A1 block 31.6µM
Cc1ccc(OCC(O)Cn2c(N3CCOCC3)nc3c2c(=O)[nH]c(=O)n3C)cc1 (stereo not drawn)	PNC assembly inh -94.0 (no result: HPGD inh)
O=c1c(S(=O)(=O)c2cccc(Cl)c2)cn(Cc2ccccc2)c2cc(N3CCCCC3)c(F)cc12	none (no result: HPGD inh, ALDH1A1 block, PNC assembly inh, ALOX12 inhib)
COC(=O)C1=C(C(=O)OC)[C@@H]2Nc3ccccc3[C@@]23C[C@@H](C(=O)OC)N(S(=O)(=O)c2ccc(Br)cc2)C3=N1	none (no result: PNC assembly inh)
C/C(=N\NC(=O)c1csc(C)c1C)c1ccc(C)s1	HPGD inh 14µM
COc1ccc(NC(=O)Cc2ccc(Cl)c(Cl)c2)cn1	none (no result: HPGD inh, Lamin A splicing, PNC assembly inh, ALOX12 inhib)
Cc1ccc(NC(=S)N/N=C/c2c(Cl)cccc2Cl)c(C)c1	Lamin A splicing inconclusive, PNC assembly inh -98.3, ALOX12 inhib inconclusive
O=C(CSc1nnc(SCc2ccccc2)s1)N/N=C/C=C/c1ccccc1[N+](=O)[O-]	PNC assembly inh inconclusive
CCOC(=O)C1CCN(C(=O)COc2ccc(S(=O)(=O)N3CCCC3)cc2C)CC1	ALDH1A1 block 18µM (no result: HPGD inh, Lamin A splicing, PNC assembly inh, ALOX12 inhib)
CC(C)(C)N(NC(=O)OCc1ccccc1)C(=O)c1ccccc1Cl	Lamin A splicing inconclusive
NS(=O)(=O)c1ccc(CCNC(=O)/C=C/c2ccc([N+](=O)[O-])cc2)cc1	none (no result: HPGD inh, Lamin A splicing, PNC assembly inh, ALOX12 inhib)
CC(CCc1ccccc1)N1CCN(Cc2ccccc2)CC1 (stereo not drawn)	PNC assembly inh inconclusive
Nc1ccc(O)c2c(=O)cc(-c3ccccc3Cl)oc12	PNC assembly inh inconclusive
CCCn1c2ccccc2c2cnn(CC(=O)NCc3cc(OC)ccc3OC)c(=O)c21	none (no result: HPGD inh, ALDH1A1 block, PNC assembly inh, ALOX12 inhib)
O=C(O)c1ccc(CSc2nnc(SCc3ccccc3)s2)cc1	HPGD inh 20µM, Lamin A splicing inconclusive
O=C(NCCc1ccccc1)c1nc2c(nnn2Cc2ccccc2Cl)c(=O)[nH]1	HPGD inh 7.9µM
Cn1c(=O)[nH]c(=O)c2c1nc(N1CCCCCC1)n2Cc1cccc2ccccc12	ALDH1A1 block inconclusive
O=C(Nc1cc(C(=O)N2CCCC2)ccc1N1CCCC1)c1ccccc1	HPGD inh 25µM, ALDH1A1 block inconclusive, PNC assembly inh -111
C/C(=C\C(=O)c1ccc(Cl)cc1Cl)N(C)C	ALDH1A1 block 5.6µM (no result: HPGD inh, PNC assembly inh, ALOX12 inhib)

Screening results deposited in PubChem by National Center for Advancing Translational Sciences (NCATS).
